# Measured values reported in PubChem BioAssay AID485364 (National Center for Advancing Translational Sciences (NCATS), 2010).
# The whole screen tested about 360,000 compounds, of which about 11,000 (3.1%) were called active. Another 4% or so got no clear call; they are omitted. Shown is part of a subset that was picked to be rich in actives. A number with no mark means an inactive call. Calls come from the whole dose curve; as a rule, active = well fitted inhibition curve with a large enough effect; inconclusive = small, poorly fitted or top-dose-only effect; inactive = no such curve, though single readings can be large or run the other way.
# Target: Schistosoma mansoni thioredoxin glutathione reductase (TGR) (UniProt Q962Y6)
# Assay: qHTS Assay for the Inhibitors of Schistosoma Mansoni Peroxiredoxins; note: nearly all actives have a fitted effect of over 60% in size
# Conditions: purified TGR, DTNB reduction, TNB absorbance 405 nm; series mostly up to 114 µM; activity change, negative = inhibition: at the top concentration
# Method in brief: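 Kinetic colorimetric format: TGR-catalysed, NADPH-driven DTNB reduction monitored via TNB absorbance. Enzyme dispensed at 20 nM; compound exposure 15 min at room temperature before reaction start.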
# % is set by controls: 0 for no effect and ±100 for the full control effect; potency is the fitted concentration of half-maximal effect.
Structure (SMILES),"activity change, negative = inhibition [%]",Potency
COC(=O)c1ccc(NC(=O)CSc2n[nH]c(-c3ccccc3)n2)cc1,6.33,–
CCOc1cccc(CC(=O)N2CCc3c([nH]c4ccccc34)C2c2ccc(OC)cc2)c1OCC (stereo not given),9.6,–
CCC(Sc1nc2n[nH]c(C)c2c(=N)n1-c1ccccc1Cl)C(=O)N(CC)CC (stereo not given),6.06,–
O=C(O)CSc1ccc(S(=O)(=O)N2CCCC2)cn1,–,50.1 µM (active)
Cc1ccc(C(=O)CC2(O)C(=O)N(CCc3ccccc3)c3ccc(Br)cc32)cc1 (stereo not given),0.876,–
Cc1cccc(C(=O)Nc2nnc(Cc3c[nH]c4ccccc34)s2)c1,–,inactive
COc1c(Cl)cc(C(=O)N(Cc2ccccc2F)C2CCS(=O)(=O)C2)cc1Cl (stereo not given),15.1,–
COC(=O)c1ccccc1NC(=O)c1ccc2c(=O)n3c(nc2c1)CCCCC3,5.75,–
O=C(CCn1c(=O)c2sccc2n(Cc2ccc(F)cc2)c1=O)NCc1ccc2c(c1)OCO2,2.35,–
C=CCNC(=O)CSc1nc2scc(-c3ccco3)c2c(=O)n1CC=C,–,39.8 µM (active)
CCC(=NCCCO)c1c(O)n(-c2ccc(OC)cc2)c(=O)[nH]c1=O,-4.2,–
CCOC(=O)C1=C(c2ccccc2)Nc2ncnn2C1c1ccc(Cl)cc1 (stereo not given),0.261,–
O=[N+]([O-])c1ccccc1NCc1ccc(Cl)cc1,-16.6,–
COC(=O)c1nc(NC(=O)c2ccc(Cl)cc2)n[nH]1,–,39.8 µM (active)
O=C1CSC(=S)N1/N=C/c1ccc(O)c([N+](=O)[O-])c1,–,3.55 µM (active)
CCOC(=O)c1cc2n(c1N)-c1ccccc1C2=O,–,31.6 µM (active)
O=C(CSc1nccn1-c1ccc(F)cc1)Nc1cccc2ccccc12,-0.677,–
COC(=O)c1cc2occc2n1Cc1nc(-c2ccc(C)cc2)oc1C,-25.2,–
COc1cccc2c1cc1c(=O)n(CC(=O)N3CCN(c4cccc(Cl)c4)CC3)nc(C)n12,-1.68,–
COc1cccc(-c2nc3n(n2)C(c2ccccc2Cl)C(C(N)=O)=C(C)N3)c1 (stereo not given),-0.143,–
Cc1ccc2[nH]c3c(=O)n(CC(=O)NC(C)C)ncc3c2c1,-3.07,–
CC1CCN(CC(=O)c2c[nH]c3ccccc23)CC1,2.55,–

Structure (SMILES),"activity change, negative = inhibition [%]",Potency
O=C(CC(Cc1ccccc1)C(=O)O)NCCc1ccc2c(c1)OCO2 (stereo not given),-1.4,–
Cc1ccc(-c2cc(N)n(Cc3cccc(Cl)c3)n2)cc1,8.78,–
CCc1ccc(S(=O)(=O)Nc2cc3c(cc2N2CCCCC2)n(C)c(=O)c(=O)n3C)cc1,–,50.1 µM (active)
CCN(CC)CCNC(=O)Cn1ncc2c3ccccc3n(Cc3ccccc3C)c2c1=O,2.19,–
COc1ccc(-c2onc3ccc(C(C)=O)cc23)cc1,-31.4,–
COC(=O)c1c(NC(=O)c2ccc(Cl)c(Cl)c2)sc2c1CCCC2,-1.51,–
COC(=O)C1=C(C)NC2=C(C(=O)c3ccccc32)C1c1ccc(-c2ccc(C(=O)O)cc2)o1 (stereo not given),–,20 µM (active)
Cc1ccc(OCc2nnc(SC3CCc4ccccc4C3=O)n2C)cc1 (stereo not given),–,17.8 µM (active)
C/C(=N\NC(=O)c1ccc2ccccc2c1)c1cccnc1,-1.51,–
COc1ccc(N2CCN(C3=NS(=O)(=O)C(c4cccc(Br)c4)=C3C)CC2)cc1,-3.56,–
O=S(=O)(c1ccc(Br)cc1)c1nc(-c2ccccc2)oc1N1CCOCC1,-40.2,–
Cc1cccc(S(=O)(=O)c2cn(Cc3ccccc3)c3cc(N4CCOCC4)c(F)cc3c2=O)c1,1.91,–
Cc1cccc(C(=O)N2c3nc(-c4ccco4)nn3C3(CCCCC3)[C@@H]3CCCC[C@@H]32)c1,–,35.5 µM (active)
Cc1cccc(N(C)C(=O)CS(=O)(=O)c2cccc3nsnc23)c1,5.42,–
CCS(=O)(=O)Nc1ccc(C2=NN(S(=O)(=O)c3ccc(F)cc3)C(c3ccco3)C2)cc1 (stereo not given),–,44.7 µM (active)
COc1ccc(C)cc1NC(=O)CCc1c(C)nn(-c2ccc(N3CCOCC3)nn2)c1C,-3.54,–
Cc1cccc(N(CC(=O)N2CCOCC2)S(C)(=O)=O)c1,4.96,–
CCCOc1ccc(CN(CCO)CCO)cc1C(=O)OC,-2.83,–
COC(=O)c1ccc(CSc2nnc(N)s2)o1,0.472,–
NC(=O)C1=C[C@H](c2csc3ccccc23)C[C@H](OCc2ccc(CO)cc2)O1,-2.62,–
Cc1cc2c(cc3c(SCc4cccc(Cl)c4)nnc(C)n32)o1,2.97,–
COc1ccc(Nc2ncc3c(n2)CCN(C(=O)OC(C)(C)C)C3)cc1,1.18,–

Structure (SMILES),"activity change, negative = inhibition [%]",Potency
Cn1cc(S(=O)(=O)N2CCC(Cc3ccccc3)CC2)c(=O)n(C)c1=O,-22.8,–
O=C(CN1CCN(S(=O)(=O)c2cc(Cl)ccc2Cl)CC1)c1ccc(O)c(O)c1,–,17.8 µM (active)
COc1ccc(-c2cn3c(C)c(C(=O)Nc4cc(C)cc(C)c4)sc3n2)cc1,-0.43,–
O=C(CC(c1cccs1)N1Cc2ccccc2C1=O)Nc1ccc(F)cc1F (stereo not given),-8.15,–
C=Cc1ccc(Cn2c(C(=O)O)c(CNC3CCCC3)c3ccc(C)cc32)cc1,-1.48,–
O=C(CC(n1cncn1)C(Cl)(Cl)Cl)c1ccc([N+](=O)[O-])cc1 (stereo not given),–,0.282 µM (active)
Cc1ccc(-n2ncc3c(NCCCn4ccnc4)ncnc32)cc1Cl,5.18,–
O=C(/C=C/Sc1ncn[nH]1)c1ccc(Cl)cc1,–,0.794 µM (active)
COc1ccc(Cl)cc1NC(=O)CSc1nc(-c2cccs2)cc(C(F)(F)F)n1,-0.774,–
COc1ccccc1N1CCN(C(=O)C2CCN(S(=O)(=O)c3c(C)noc3/C=C/c3ccc(C)cc3)CC2)CC1,-4.21,–
Oc1ccc(C2Nc3cccc4cccc(c34)N2)cc1,–,14.1 µM (active)
COc1ccccc1CNC(=O)CS(=O)(=O)c1cccc2nsnc12,-0.613,–
CCN(CCCNC(=O)c1cc(Nc2ccc(OC)cc2)nc2ccccc12)c1cccc(C)c1,-0.0604,–
CCOc1ccc2[nH]c(=O)c(CN(Cc3nnnn3Cc3ccccc3)CC3CCCO3)cc2c1 (stereo not given),-4.32,–
CS(=O)(=O)C1=NN2C(=N)/C(=C\c3ccc(OCCOc4ccccc4)cc3)C(=O)N=C2S1,-3.42,–
CCCCCn1c(CCCNC(=O)c2ccccc2OC)nc2ccccc21,-3.99,–
COc1cc2ccccc2cc1C(=O)Nc1cccc(-c2nc3ccccc3o2)c1,-0.84,–
CCn1c2ccccc2c2cc(CN3CCN(Cc4cccc(Cl)c4)CC3)ccc21,-1.51,–
COc1ccc(CNC(=O)CC2Oc3ccc(C)cc3NC2=O)cc1 (stereo not given),11,–
Cc1cc2c(cc1C)C(c1cccc(OC(C)C)c1)CC(=O)N2 (stereo not given),8.08,–
COc1ccc(-c2cn3nc(N4CCC(C(=O)Nc5cccc(C)c5C)CC4)sc3n2)cc1,1.06,–
